Bioassay records as filed in PubChem.
The full list was thinned out, with hits kept by preference.
p53 reactivation = mutant p53 re-activation in reporter cells | H1299 p53-A138V BP100-luciferase reporter, luminescence, 24 h | Potency, µM (titrated, usually from 92.2 µM), usual class: activators | hit rate 0.063% among 320,000 | AID 504706; active = well fitted activation curve with a large enough effect; inconclusive = small, poorly fitted or top-dose-only effect; inactive = no such curve, though single readings can be large or run the other way; note: nearly all actives have a fitted effect of over 45% in size
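p53-null H1299 cells stably carrying temperature-sensitive p53-A138V and a BP100-luciferase reporter were pinned with compounds (4-point, 1:5 series) and held 24 hrs at 37 deg C. Luminescence was read 10 min after detection reagent.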
ClpP mod = qHTS Assay for Activators of ClpP | hit rate 1.9% among 340,000 | AID 651965, 2013 | purified B. subtilis ClpP, FRET peptide cleavage, 20 min | Potency, µM (top dose mostly 57.5 µM); active = well fitted falling curve with a large enough effect; inconclusive = small, poorly fitted or top-dose-only effect; inactive = no such curve, though single readings can be large or run the other way; note: the source files actives as falling curves though it sought activators and does not explain the sign; nearly all actives have a fitted effect of over 65% in size
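Purified B. subtilis ClpP, 10 microg/mL final in Tris/HCl pH8 with KCl, BSA, glycerol and Tween-20, cleaved an Abz/nitrotyrosine-quenched decapeptide. Fluorescence (ex 320, em 430) was read at 0 and 20 min at room temperature. Delta was normalized to 5.8 microM ADEP and DMSO/no-enzyme controls.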
Menin MLL FP TR = menin-MLL binding inhibition, Texas Red mutant peptide | O00255 | Menin + Texas Red MLL mutant peptide, fluorescence polarization | Potency, µM (series often up to 61.6 µM), hits mostly inhibitors | hit rate 0.23% among 270,000; active = well fitted inhibition curve with a large enough effect in the polarisation, with a control signal flat, not every such curve was filed as active; inconclusive = small, poorly fitted or top-dose-only effect, or effect the other way, or a change in a side signal; inactive = no such curve, though single readings can be large or run the other way; the % refers to the polarisation
Menin-MLL FL inh = menin-MLL binding inhibition, fluorescein peptide. FP activity change, % at 61.4 µM. Fluorescence polarization, fluorescein-MLL peptide displacement from menin. AID 1766. 290,000 tested, under 10 active; active = well fitted curve in the direction sought with a large enough effect in the polarisation, not every such curve was filed as active; inconclusive = small, poorly fitted or top-dose-only effect, or effect the other way, or a change in a side signal; inactive = no such curve, though single readings can be large or run the other way; the % refers to the polarisation
MLL CXXC-DNA inh = blocks binding of human MLL CXXC domain to DNA; AID 2662; hit rate 0.037% among 290,000; Potency, µM (highest dose often 115 µM), most hits filed as inhibitors; MLL-CXXC / FITC-HOXA9 DNA fluorescence polarization; Q03164; active = well fitted inhibition curve with a large enough effect in the polarisation, with a control signal flat, not every such curve was filed as active; inconclusive = small, poorly fitted or top-dose-only effect, or effect the other way, or a change in a side signal; inactive = no such curve, though single readings can be large or run the other way; the % refers to the polarisation
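Fluorescence polarization: 7 uM MLL-CXXC (stock) preincubated 5 min with compounds, then 50 nM fluorescein-HOX-A9 DNA (stock) added; 30 min ambient. Buffer 50 mM Tris-HCl pH 7.5, 50 mM NaCl, 1 mM DTT, 0.05% BSA.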
Each line names hits and unclear results; the compound was inactive in the other large screens.

Cn1c(=O)c2[nH]c(Nc3ccccc3)nc2n(C)c1=O	none
OC1OC[C@H](O)[C@H](O)[C@H]1O (stereo not given in full)	none (no result: p53 reactivation, ClpP mod, MLL CXXC-DNA inh)
COc1ccc2nc(Nc3nc4cc5c(cc4s3)OCO5)sc2c1	ClpP mod 12.6µM, Menin MLL FP TR inconclusive
CC(=O)c1ccc(OCC(O)CN2CCOCC2)cc1 (stereo not given)	none
COc1cc(-c2nnn(CC(=O)N3CCOCC3)n2)cc(OC)c1OC	p53 reactivation inconclusive
CCOC(=O)c1ccc(NC(=O)CCc2c(C)nc3c(c(C)nn3C)c2C)cc1	none (no result: p53 reactivation, Menin MLL FP TR, Menin-MLL FL inh, MLL CXXC-DNA inh)
CCSc1nc(N2CCOCC2)c2c(c1C#N)CCCC2	none
Cc1cccc(-n2ccnc2SCC(=O)O)c1C	ClpP mod 10µM
O=C1CC(c2ccccc2)(c2ccccc2)c2ccccc21	ClpP mod 31.6µM (no result: p53 reactivation, Menin MLL FP TR, Menin-MLL FL inh, MLL CXXC-DNA inh)
COC(=O)c1c(-c2cccs2)csc1NC(=O)COc1ccc(C(C)C)cc1	ClpP mod 28µM (no result: p53 reactivation, Menin MLL FP TR, Menin-MLL FL inh, MLL CXXC-DNA inh)
COc1ccc2[nH]c(=O)c(CNc3ccccc3)cc2c1	p53 reactivation inconclusive, ClpP mod 15.8µM
COc1ccc2c(c1)c(=O)oc1cc(OCC(=O)NC3CCCCC3)ccc12	ClpP mod 8.91µM
O=c1[nH]cc(C#Cc2ccccc2)c2ncncc12	none (no result: p53 reactivation, Menin MLL FP TR, Menin-MLL FL inh, MLL CXXC-DNA inh)
CCOC(=O)CCSc1nc(C)c2cc(OC)ccc2n1	p53 reactivation inconclusive, ClpP mod 25.1µM
COC(=O)c1ccccc1NC(=O)c1cnc(Nc2ccc(OC)cc2)c2ccccc12	none (no result: p53 reactivation, Menin MLL FP TR, Menin-MLL FL inh, MLL CXXC-DNA inh)
CCOC(=O)c1cccc(C2=CC(=O)C[C@H](c3ccc(OC)cc3)C2)c1	p53 reactivation 12.6µM (no result: Menin MLL FP TR, Menin-MLL FL inh, MLL CXXC-DNA inh)
COc1ccc(OC)c(C(Cc2ccnc3ccccc23)Cc2ccnc3ccccc23)c1	none (no result: p53 reactivation, Menin MLL FP TR, Menin-MLL FL inh, MLL CXXC-DNA inh)
CC(C)c1cc(-c2nc(-c3ccc(Cl)cc3)no2)n[nH]1	none (no result: p53 reactivation, Menin MLL FP TR, Menin-MLL FL inh, MLL CXXC-DNA inh)
CC(=O)ON(C(C)=O)c1ccc(/C=C2/C=Cc3ccccc32)cc1	none (no result: p53 reactivation, Menin MLL FP TR, Menin-MLL FL inh, MLL CXXC-DNA inh)
O=c1[nH]c2cc3c(cc2cc1C(c1nnnn1CC1CCCO1)N1CCCCCC1)OCCO3 (stereo not given)	ClpP mod 31.6µM
CCOC(=O)/C=C1\NC(C)(C)Cc2cc(OC)c(OC)cc21	none
Cc1ccc(N(CC(=O)NC2CCCC2)C(=O)CCC(=O)Nc2ccccn2)cc1	Menin MLL FP TR inconclusive (no result: ClpP mod)
CCOC(=O)c1cc2cc(OC)ccc2nc1C	ClpP mod 31.6µM
COC(=O)[C@@H]1CCCN1S(=O)(=O)Cc1ccccc1	none (no result: p53 reactivation, Menin MLL FP TR, Menin-MLL FL inh, MLL CXXC-DNA inh)
O=C(/C=C/c1ccc(O)c(O)c1)c1ccc(O)cc1O	none (no result: p53 reactivation, ClpP mod, MLL CXXC-DNA inh)
O=C(CCCCCn1c(=O)[nH]c2ccccc2c1=O)NCCc1ccccc1	ClpP mod 32µM (no result: p53 reactivation, Menin MLL FP TR, Menin-MLL FL inh, MLL CXXC-DNA inh)
C=CCOc1ccc2c(CC)cc(=O)oc2c1C	ClpP mod 25.1µM
CCN(CC)C(=O)C1CCCN(Cc2ccccc2)C1 (stereo not given)	none
CC(=O)/C=C/c1ccc2c(c1)S(=O)(=O)N(C1CCCC1)[C@H]2CC(C)=O	none (no result: p53 reactivation, Menin MLL FP TR, Menin-MLL FL inh, MLL CXXC-DNA inh)
O=S(=O)(NCCNC/C=C/c1ccc(Br)cc1)c1cccc2cnccc12	none (no result: p53 reactivation, ClpP mod)
COC(=O)COc1ccc(/C=N/NC(=O)c2ccc(N(Cc3ccccc3)S(C)(=O)=O)cc2)cc1	ClpP mod 32µM
CCC1(CC)C(=O)C(C)(C)C(=O)OC1c1cccs1 (stereo not given)	ClpP mod 28.2µM
FC(F)(F)c1ccccc1-c1ccc2ncnc(NC3CCNCC3)c2c1	none (no result: p53 reactivation, ClpP mod, MLL CXXC-DNA inh)
Cc1cc(C)cc(-c2cc3c(c(-c4c(O)c(-c5cc(C)cc(C)c5)cc5c4CCCC5)c2O)CCCC3)c1	Menin MLL FP TR inconclusive (no result: p53 reactivation, ClpP mod, MLL CXXC-DNA inh)
Cc1cc2nc(-c3ccc(SCC(=O)Nc4ccc(S(=O)(=O)N5CCCC5)cc4)nc3)[nH]c2cc1C	none
Cn1cc(C(=O)NCc2ccccc2)c(=O)c2cc(S(=O)(=O)N3CCCCCC3)ccc21	none (no result: p53 reactivation, Menin MLL FP TR, Menin-MLL FL inh, MLL CXXC-DNA inh)
CCc1cc[n+](CC(=O)c2ccc(F)cc2)cc1C(=O)O	none (no result: p53 reactivation, Menin MLL FP TR, Menin-MLL FL inh, MLL CXXC-DNA inh)
O=S(=O)(Cc1ccccc1)C1CCCCC1O (stereo not given)	ClpP mod 14.1µM (no result: Menin MLL FP TR)
CC(C)c1nc(N2CCOCC2)c(C#N)c2c1CCCC2	ClpP mod 31.6µM
CCOC(=O)C(C(=O)Nc1cccc(C)n1)C1CCCCC1 (stereo not given)	none
CCc1cc(=O)oc2c(C)c(O[C@@H]3O[C@H](CO)[C@@H](O)[C@H](O)[C@H]3O)ccc12	ClpP mod 28.2µM
CC(C)CC(NC(=O)c1ccc(Cl)cc1)C(=O)OCc1cc([N+](=O)[O-])cc2c1OCOC2 (stereo not given)	ClpP mod 22.4µM
O=C(CN1CCOCC1)Nc1ccc(-c2nc3ccccc3[nH]2)cc1	ClpP mod 25.1µM
O=C(C[n+]1cccc(Br)c1)c1ccc2ccccc2c1	none (no result: p53 reactivation, Menin MLL FP TR, Menin-MLL FL inh, MLL CXXC-DNA inh)
O=C(COc1ccc2ccc(=O)oc2c1)Nc1nccs1	p53 reactivation inconclusive
COc1cc(OC)c(NC(=O)C2CCN(S(=O)(=O)c3ccc4c(c3)oc(=O)n4C)CC2)cc1Cl	none (no result: p53 reactivation, Menin MLL FP TR, Menin-MLL FL inh, MLL CXXC-DNA inh)
CC(=O)Nc1ccc(NCC(O)COc2ccccc2)cc1 (stereo not given)	none (no result: Menin MLL FP TR)
O=C(CSc1ccc(-c2nc3ccccc3[nH]2)cn1)Nc1ccc(S(=O)(=O)N2CCCC2)cc1	ClpP mod 20µM, Menin MLL FP TR inconclusive
Cc1ccc(CNc2nc3c([nH]2)c(=O)n(C)c(=O)n3C)cc1	ClpP mod 20µM
c1ccc(-c2oc3ncnc(NCCN4CCOCC4)c3c2-c2ccccc2)cc1	ClpP mod 15.8µM
O=C(OCC(=O)N1N=C(c2ccc(Cl)cc2)CC1c1ccco1)c1ccccc1O (stereo not given)	ClpP mod 35µM
